Screens as filed in PubChem BioAssay.
Pol eta inh = inhibitors of human DNA polymerase eta; Q9Y253; recombinant Pol eta, fluorescent DNA replication assay; Potency, µM (top dose mostly 114 µM), for the others: at the highest dose activity change, negative = inhibition, most hits filed as inhibitors; 1.2% of 390,000 active; AID 588591; further: potency means the concentration at half of the fitted maximal effect; on the % scale 0 is the no-effect control and ±100 the full control effect
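Fluorescent replication assay: 50 nM final substrate added after a 15 min room-temperature compound preincubation with 10 nM enzyme. Signal taken at 0 min and again at 10 min.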
POLK inh = blocks human DNA polymerase kappa activity. purified Pol kappa, fluorescent DNA synthesis assay, 10 min. Potency, µM (doses to about 107 µM), without a hit: at the highest dose activity, negative = inhibition, usual class: inhibitors. 0.53% of 400,000 active; further: potency means the concentration at half of the fitted maximal effect; on the % scale 0 is the no-effect control and ±100 the full control effect
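Enzyme at 10 nM met test compounds for 15 min at room temperature. Substrate addition (50 nM final) began the reaction, which was monitored by fluorescence at 0 and 10 min.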
PI5P4K alpha inh = blocks human PI5P4K alpha kinase activity. PI5P4Kalpha enzyme, ADP-Glo luminescence, 60 min; hits give low values. max response, %. P48426. 1.2% of 330,000 active; active means max response of -50% or lower; inconclusive means between -30% and -50%; inactive means -30% or higher; further: value at the top dose of about 77 µM; on the % scale 0 is the no-effect control and ±100 the full control effect
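PI5P4Kalpha ADP-Glo assay; 5 microM ATP final; 60 min RT reaction; HEPES pH 7.4/EGTA/CHAPS, 5% DMSO; controls lacking substrate or enzyme; luminescent end-point.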
POLI inh = blocks human DNA polymerase iota activity. Potency, µM (titrated, usually from 115 µM), for inactives: at the top dose activity, negative = inhibition, most hits filed as inhibitors. Q9UNA4. Pol iota fluorescent replication assay, 10 min. AID 588590. 1% of 390,000 active; further: potency means the concentration at half of the fitted maximal effect
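Fluorescent replication assay read twice, at 0 min and 10 min after adding 50 nM (final) substrate. Enzyme (10 nM) and compounds were first incubated 15 min at room temperature; enzyme-free buffer wells were negative controls.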
WRN inhibitor = inhibitors of human WRN helicase; Q14191; WRN helicase unwinding, fluorescent forked duplex, kinetic; Potency, µM (titrated, usually from 114 µM), for the others: at the top dose activity change, negative = inhibition, hits mostly inhibitors; 0.46% of 360,000 active; AID 651768; further: potency means the concentration at half of the fitted maximal effect; on the % scale 0 is the no-effect control and ±100 the full control effect; nearly all actives have a fitted effect of over 55% in size
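Primary qHTS, 1536-well format. 20 nM WRN + compound, 15 min RT; start with 100 nM forked fluorophore/quencher duplex, 2 mM ATP (final); kinetic read ex 525/em 598 nm.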
Pol beta inh = DNA polymerase beta (human) inhibition | Pol beta primer extension/strand displacement, fluorescence kinetic | Potency, µM (top dose mostly 114 µM), for inactives: top-dose activity change, negative = inhibition, most hits filed as inhibitors | AID 485314 | 1.3% of 340,000 active | P06746; further: potency means the concentration at half of the fitted maximal effect; on the % scale 0 is the no-effect control and ±100 the full control effect
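10 nM enzyme + cpd, 15 min RT; start with substrate 50 nM final; read 0 min and after 10 min RT. Corrected, normalized data; 4-parameter Hill curve fit.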
* = called active by the depositor; ? = inconclusive; nt = no result shown; ! = not confirmed by another sample; [ ] = remark or other dose. Shown are actives, neighbours in structure and some others; about 2.8% of the full set was active somewhere. Unless noted, the call rests on the fitted dose curve; in most records, active means well fitted curve in the direction sought with a large enough effect; inconclusive means small, poorly fitted or top-dose-only effect, or another doubt; inactive means no such curve, though single readings can be large; an effect the other way counts as inactive or inconclusive.

SMILES	Pol eta inh	POLK inh	PI5P4K alpha inh	POLI inh	WRN inhibitor	Pol beta inh
COc1ccc(Br)c(/C=N/NC(=O)COc2ccc(-c3ccccc3)cc2)c1	-6.5%	-2.0%	0.7	?	-16.6%	1.7%
O=C(O)CSc1ncnc2sc(-c3ccccc3)cc12	2.2%	-13.6%	-78.1*	68.0%	-7.4%	4.5%
COc1ccc2c(c1)c(CC(=O)NCc1cc([N+](=O)[O-])ccc1O)c(C)n2C(=O)c1ccc(Cl)cc1	44.7µM*	-34.9%	-0.2	?	?	39.8µM*
CCOc1ccc(NC(=O)CSc2nc3c(c(=O)[nH]2)CCCC3)cc1	-5.5%	-3.1%	nt	23.5%	nt	0.8%
CC1=C(C(=O)N2CCCCCC2)CC(CC(=O)NCCN2CCOCC2)C(=O)N1CCC1=CCCCC1 (stereo unspecified)	nt	nt	-4.3	nt	0.0%[57.1 µM]	nt
O=C(O)c1ccc2c(c1)C(=O)/C(=C/c1ccccc1)C2=O	2.82µM*	25.1µM*	-56.1*	?	?	-23.4%
Fc1ccc(NC(=S)SCc2ccc3c(c2)OCO3)cc1F	-4.9%	nt	24.5	nt	-11.2%	nt
NS(=O)(=O)c1cccc(NC(=O)CCN2C(=O)C3CCCCC3C2=O)c1 (stereo unspecified)	?	-3.5%	2.0	19.5%	6.6%	nt
CC(C)(C)S(=O)N1Cc2cc(CO)cc(CCO)c2[C@@H]1CCO (stereo partly specified)	-4.7%	-5.5%	-9.8	3.3%	-6.4%	nt
Cc1cc(-c2ccco2)c(C#N)c2nc3ccccc3n12	10µM*	?	?	?	-35.0%	8.91µM*
CC(C)(C)NC(=O)C(c1ccc(O)cc1)N(Cc1ccc2c(c1)OCO2)C(=O)CCl (stereo unspecified)	-2.4%	nt	-2.4	nt	-3.4%	nt
O=C(O)CCN1C(=O)C(=C2CCCCCC2)SC1=S	-11.9%	-14.6%	-10.0	?	-4.1%	?
O=c1oc2c(-c3ccc([N+](=O)[O-])cc3)cc(O)cc2s1	?	?	-58.7*	50.1µM*	56.2µM*	?
O=C(O)c1cccc(NC(=O)c2cn(-c3ccccc3)nc2-c2ccc([N+](=O)[O-])cc2)c1	-1.8%	-17.7%	-24.9	0.5%	-10.3%	?
CCOC(=O)c1ccccc1NC(=O)Nc1cc2c(cc1N1CCCCC1)n(C)c(=O)n2C	-18.9%	0.0%	nt	16.1%	nt	2.3%
COc1ccc(OCC(=O)Nc2ccccc2Cl)cc1	-2.8%	-0.7%	2.7	23.7%	1.5%	17.8µM*
CCC(C)NC(=O)Cn1c(=O)n(Cc2ccc(C(=O)NCc3ccc(C)cc3)cc2)c(=O)c2ccccc21 (stereo unspecified)	?	7.8%	nt	43.3%	nt	20µM*
O=C1c2ccccc2C(=O)N1CCSc1n[nH]c(=S)s1	-20.2%	-1.5%	-76.9*	16.2%	-20.6%	-2.8%
COc1ccc(-c2nc3c(c(SCC(=O)Nc4ccccc4OC)n2)Cc2cccc(C)c2O3)cc1	-6.8%	0.7%	nt	17.2%	nt	-8.5%
Nc1nnc(CC(=O)Nc2ccccc2)s1	-18.3%	3.4%	-8.4	44.0%	-1.2%	7.6%
CC(C)N1C(=O)S/C(=C/c2ccccc2OCc2ccc(C(=O)O)cc2)C1=O	89.1µM*	?	0.4	?	-13.1%	0.6%
COC1[C@@H](OC)C[C@H](C)[C@@H](OC)C2=CC(=O)C=C(NC(=O)/C(C)=C/C=C\[C@H](OC)[C@@H](OC(N)=O)/C(C)=C/[C@@H]1C)C2=O (stereo partly specified)	nt	-10.4%[60.1 µM]	nt	nt	nt	nt
Cc1ccc(NC(=O)c2cccc(NC(=O)/C=C/c3ccco3)c2)cc1C	?	-18.2%	-63.9*	?	-8.2%[11.6 µM]	?
Cc1ccc(N(C(=O)c2ccco2)C2C=CS(=O)(=O)C2)cc1 (stereo unspecified)	-3.1%	-8.0%	0.9	24.4%	2.9%	-23.8%
Fc1cccc(Cc2c(-c3ccccc3)nc3ccc(Cl)cn23)c1	nt	nt	-1.5	nt	-13.0%	nt
SMILES	Pol eta inh	POLK inh	PI5P4K alpha inh	POLI inh	WRN inhibitor	Pol beta inh
O=c1c2c3c(sc2n(Cc2cc(=O)n4ccccc4n2)c(=O)n1-c1ccc(Cl)cc1)CCC3	8.7%	3.8%	nt	-10.2%	nt	-10.8%
CCCN(C(=O)Cc1c(C(=O)O)[nH]c2ccc(Cl)cc12)c1ccc(OCC)cc1	-4.9%	-6.7%	nt	-28.4%	nt	50.1µM*
CCOc1ccc(NC(=O)CSc2nc(-c3ccc(OC)cc3)nc3c2Cc2c(CO)cnc(C)c2O3)cc1	-2.4%	-3.2%	nt	?	nt	39.8µM*
CS(=O)(=O)Oc1ccc(/C=C2\C(=N)N3N=C(CC(=O)N4CCOCC4)SC3=NC2=O)cc1Cl	-17.1%	2.3%	2.5	21.2%	-7.5%	3.6%
CC(=O)N(c1ccc2oc(=O)sc2c1)S(=O)(=O)c1ccc(C(=O)O)cc1	35.5µM*	?	?	3.55µM*	?	-16.1%
O=C(NC(Cc1ccccc1)C(=O)O)/C(=C/c1ccc([N+](=O)[O-])cc1)NC(=O)c1ccc(Br)o1 (stereo unspecified)	-14.3%	-0.5%	4.8	57.3%	-0.8%	1.7%
Cc1ccc2nc(N3C(=O)C(O)=C(C(=O)c4ccc(C)o4)C3c3ccc(O)cc3)sc2c1 (stereo unspecified)	?	-15.5%	-57.8*	?	-1.7%	nt
Cc1ccc(C)c(NC(=O)CN(C)C(=O)c2cccc(Oc3ccccc3)c2)c1	-2.7%	-13.4%	10.1	1.9%	-8.2%	nt
COC(=O)c1ccccc1NC(=O)c1cc2nc(C3CC3)cc(C(F)(F)F)n2n1	79.4µM*	-21.7%	nt	?	-4.9%[57.1 µM]	50.1µM*
COc1ccccc1N1C(=O)C=C(Sc2nc(C)cc(C)n2)C1=O	-5.7%	-12.3%	-57.0*	-17.2%	?	-1.8%
CCCCCCCCCCC/C=C\C(C)(C)/C=C\CCCC(=O)O	28.2µM*	26.7µM*!	nt	28.2µM*	nt	31.6µM*
CC1OC(CCc2cccc(Cl)c2)Cc2[nH][nH]c(=O)c21 (stereo unspecified)	nt	nt	-9.2	nt	3.3%	nt
CN(C)S(=O)(=O)N1CCC(Oc2cccc(C(=O)N3CCCCCCC3)c2)CC1	-10.2%	-10.0%	-0.1	89.1µM*	-3.4%[11.6 µM]	0.5%
C#CCOc1c(/C=C\c2nc(O)c([N+](=O)[O-])c(=O)[nH]2)cc(Br)cc1OC	35.5µM*	-43.1%	-67.9*	?	-1.0%[11.6 µM]	?
